# IMPase Li cell: qHTS Assay for Identifying the Cell-Membrane Permeable IMPase Inhibitors: Potentiation with Lithium. CHO-M1 cells, IP1 TR-FRET (IP-One), carbachol + lithium. Potency, µM (top dose mostly 59.4 µM), for inactives: at the top dose activity, negative = IMPase inhibition, hits mostly inhibitors. actives 0.35% (n = 210,000);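 also: IP1 builds up when IMPase is blocked and the TR-FRET signal falls; potency is read from the fitted curve at half-maximal effect; plate controls were basal vehicle for no effect and high inhibitor control for full effect; nearly all actives have a fitted effect of over 50% in size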
#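 Concentration–response in CHO-M1 cells, lithium-potentiated; 30 min at 37C. IP1 detected by competitive TR-FRET after 10 min lysis at RT. Hill-fitted AC50.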
# ALDH1A1 block: qHTS Assay for Inhibitors of Aldehyde Dehydrogenase 1 (ALDH1A1). Aldehyde dehydrogenase 1A1 (Homo sapiens), P00352. Purified ALDH1A1, NADH fluorescence, propionaldehyde substrate. actives 7.3% (n = 220,000). Potency, µM (top dose mostly 75.3 µM), without a hit: top-dose activity, negative = inhibition, most hits filed as inhibitors; active = well fitted inhibition curve with a large enough effect, not every such curve was filed as active; inconclusive = small, poorly fitted or top-dose-only effect, or another doubt; inactive = no such curve, though single readings can be large or run the other way;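 also: potency is read from the fitted curve at half-maximal effect; plate controls were no enzyme wells and a reference inhibitor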
# Target sequence (P00352 whole entry, looked up): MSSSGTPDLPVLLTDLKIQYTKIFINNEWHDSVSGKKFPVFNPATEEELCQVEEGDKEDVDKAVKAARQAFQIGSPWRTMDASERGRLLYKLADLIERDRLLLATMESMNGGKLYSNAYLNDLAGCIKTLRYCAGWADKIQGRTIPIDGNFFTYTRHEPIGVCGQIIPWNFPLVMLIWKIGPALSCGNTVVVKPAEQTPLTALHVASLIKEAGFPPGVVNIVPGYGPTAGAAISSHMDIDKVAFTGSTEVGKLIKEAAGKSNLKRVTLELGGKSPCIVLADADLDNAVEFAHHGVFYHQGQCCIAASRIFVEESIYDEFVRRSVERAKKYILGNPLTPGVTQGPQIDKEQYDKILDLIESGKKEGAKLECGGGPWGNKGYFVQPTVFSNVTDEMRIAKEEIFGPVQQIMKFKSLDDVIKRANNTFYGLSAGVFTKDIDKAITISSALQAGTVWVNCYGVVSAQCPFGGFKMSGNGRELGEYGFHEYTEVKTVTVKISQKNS
# IMPase inh: qHTS Assay for Identifying the Cell-Membrane Permeable IMPase Inhibitors | Inositol monophosphatase 1 (Rattus norvegicus), P97697 | CHO-M1 cells, IP1 accumulation, HTRF TR-FRET ratio | inhibition (IP1 accumulation), % at 46.1 µM | 120,000 tested, under 10 active; active = well fitted curve in the direction sought with a large enough effect in the signal ratio, not every such curve was filed as active; inconclusive = small, poorly fitted or top-dose-only effect, or a change in a side signal; inactive = no such curve, though single readings can be large or run the other way; the % refers to the signal ratio;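 also: cells stimulated with carbachol in lithium chloride buffer; plate controls were DMSO basal wells for no effect and reference inhibitor wells for full effect; higher means more IMPase inhibition seen as more IP1 and lower FRET ratio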
#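 In this qHTS, compounds (final up to 46 uM) act on CHO-M1 cells that are then activated through the M1 receptor with carbachol, in pH 7.4 buffer containing 50 mM LiCl, for 30 min. IP1 accumulation is quantified by the IP-One immunoassay.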
# PNC inhibitor: High Content Assay for Compounds that inhibit the Assembly of the Perinucleolar Compartment; PC3M PTB-GFP, PNC prevalence imaging, 16 h; stronger effect = lower value; activity change (PNC), negative = inhibition, % at 10 µM; actives 3.1% (n = 140,000);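 active = readout at or below -70, meaning at least 70% loss of cells showing the perinucleolar compartment, a nuclear body marking cancer cells; inconclusive = readout between -30 and a set limit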;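 also: plate controls were DMSO wells for no effect and camptothecin positive control wells for full effect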
#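 Read-out is percentage of cells bearing a perinucleolar compartment, from automated 20x imaging of fixed, Hoechst-stained PC3M PTB-GFP cells. Cells were seeded 4 h, then exposed 16 h to compound (23 nl of library stock) in duplicate plates.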
# HPGD inh: qHTS Assay for Inhibitors of HPGD (15-Hydroxyprostaglandin Dehydrogenase); purified HPGD, NADH fluorescence kinetic, PGE2 substrate; actives 4.3% (n = 150,000); Potency, µM, inactives show top-dose activity change, negative = inhibition, actives largely listed as inhibitors; active = well fitted inhibition curve with a large enough effect, not every such curve was filed as active; inconclusive = small, poorly fitted or top-dose-only effect, or another doubt; inactive = no such curve, though single readings can be large or run the other way; also: potency is read from the fitted curve at half-maximal effect
#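 NADH formation kinetics: reaction with 30 uM PGE2 and 1 mM NAD+ (final), 20 nM enzyme, Tris-HCl pH 8 with Tween 20, after 15 min compound preincubation at room temperature. Fluorescence change, last versus first of five reads.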
# ALOX12 inhib: qHTS Assay for Inhibitors of 12-hLO (12-human lipoxygenase). Potency, µM (doses to about 57.1 µM), without a hit: at the top dose activity change, negative = inhibition, usual class: inhibitors. purified 12-hLO, xylenol orange hydroperoxide absorbance. AID 1452, 2008. Polyunsaturated fatty acid lipoxygenase ALOX12 (Homo sapiens), P18054. actives 0.12% (n = 150,000); also: potency is read from the fitted curve at half-maximal effect; nearly all actives have a fitted effect of over 55% in size
#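 150 nM 12hLO, 25 mM Hepes pH 7.0 + 0.01% Triton X-100; cpd preinc 15 min RT; 40 uM arachidonic acid, 30 min RT; Fe-XO 30 min; A573/A405 ratio as read-out.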
# * hit, by the source's call; ? = inconclusive; · = no result shown; [ ] = another dose, or the depositor's remark. Only some compounds are listed: those with a hit (about 11% of all), similar ones and a draw of the others. Unless noted, calls follow the shape of the dose curve; as a rule, active = well fitted curve in the direction sought with a large enough effect; inconclusive = small, poorly fitted or top-dose-only effect, or another doubt; inactive = no such curve, though single readings can be large; an effect the other way counts as inactive or inconclusive. Unless noted, % is scaled to controls: 0 for no effect and ±100 for the full control effect.
SMILES,IMPase Li cell,ALDH1A1 block,IMPase inh,PNC inhibitor,HPGD inh,ALOX12 inhib
COc1ccc(C)cc1NC(=O)CSc1nnc(-c2ccco2)n1N,-26%[38.3 µM],-2%,1,45,-5%,-4%
O=C(c1cc2ncc(Br)cn2n1)N1CCOCC1,-15%[38.3 µM],3%,9,-5,22µM*,1%
COc1ccccc1/C=C/C(C)=O,-2%,-13%,·,25,-27%,-3%
O=C(O)CC1CCCc2ccccc2C1O (configuration not stated),-4%,5%,·,·,-6%,·
COc1cc(NC(=S)N2CCN(c3ccccn3)CC2)c(OC)cc1Cl,0%,?,·,5,28µM*,-1%
COc1ccc(CNC(=O)c2cc(-c3ccco3)on2)cc1,25%[38.3 µM],3.5µM*,7,-3,-14%,-1%
CC1(C)OC(C(O)(c2cccc3c2oc2ccccc23)c2cccc3c2oc2ccccc23)C(C(O)(c2cccc3c2oc2ccccc23)c2cccc3c2oc2ccccc23)O1 (configuration not stated),·,4%[13.5 µM],·,·,·,·
CCC(C)NC(=O)c1ccc(CSCc2cccc(F)c2)o1 (configuration not stated),30%[38.3 µM],?,-4,-21,-16%,3%
CCOC(=O)c1cc(NC(=O)c2ccc(OC)cc2)c(=O)n2c1oc1ccc(Cl)cc12,·,·,-11,·,·,·
CS(=O)(=O)N1CCN(c2ccc([N+](=O)[O-])cc2F)CC1,0%,3.2µM*,·,·,·,·
COc1ccccc1Nc1nc(Cl)nc(Nc2ccccc2OC)n1,7%,?,·,·,·,·
CC(C)CN(C[C@@H](O)[C@H](Cc1ccccc1)NC(=O)O[C@H]1CCOC1)S(=O)(=O)c1ccc(N)cc1,2%,7%,·,·,-5%,-1%[0.00818 µM]
CC1CCc2nc3ccc(S(=O)(=O)N4CCC(C(=O)NC5CCCC5)CC4)cc3c(C(=O)O)c2C1 (configuration not stated),1%[38.3 µM],40µM*,2,-8,-25%,0%
COc1ccc(N(C(=O)c2ccccc2C)S(=O)(=O)c2cccs2)cc1,7%,11µM*,·,-97*,-15%,-2%
CNc1nc(Sc2cccc(C(F)(F)F)c2)cc(C(F)(F)F)n1,27%[38.3 µM],-4%,28,116,?,2%
COc1ccc(-n2c(=O)c(-c3cccs3)nc3cnc(N4CCNCC4)nc32)cc1,19%,?,·,·,?,-3%
CCCCN=C1NN=C(c2ccc3c(c2)OCCO3)CS1,4%,10µM*,·,·,·,·
O=C(CCCn1c(SCc2cccc(F)c2)nc2ccccc2c1=O)NCC1CCCO1 (configuration not stated),6%,16µM*,·,·,·,·
COC(=O)c1ccc(C(NC(=O)OCc2ccccc2)/C(C)=C/[C@@H](C)C(=O)NCCO)cc1 (some centres not stated),5%,?,·,·,-13%,-1%
COc1cc(/C=C(\C#N)c2nc3ccccc3[nH]2)ccc1OC(=O)c1ccco1,10%,?,·,33,?,-5%
COc1cccc(OC)c1C(=O)N1CCN(S(=O)(=O)c2ccccc2)CC1,38%[38.3 µM],-2%,1,-99*,-6%,13%
CC(=O)n1nc(-c2ccccc2)nc1NCc1cccs1,7%,10%,·,·,·,·
Cc1cc(C(F)(F)F)c2c(N)c(C(=O)Nc3cc(C)on3)sc2n1,11µM*,?,-10,8,-13%,-8%

# Screening data (PubChem)
